Compound activity: PubChem BioAssay, several laboratories
Only some compounds are listed: those with a hit (about 1.4% of all), similar ones and a draw of the others.
EBV gp42 inh = EBV gp42 inhibition; Q1HVG2; Fluorescence polarization binding assay, mP read-out; inhibition, % (tested at 21.74 µM); 220,000 tested, 0.42% active; AID 1085; in the data active means inhibition above about 50%
Target sequence (Q1HVG2 whole entry, looked up): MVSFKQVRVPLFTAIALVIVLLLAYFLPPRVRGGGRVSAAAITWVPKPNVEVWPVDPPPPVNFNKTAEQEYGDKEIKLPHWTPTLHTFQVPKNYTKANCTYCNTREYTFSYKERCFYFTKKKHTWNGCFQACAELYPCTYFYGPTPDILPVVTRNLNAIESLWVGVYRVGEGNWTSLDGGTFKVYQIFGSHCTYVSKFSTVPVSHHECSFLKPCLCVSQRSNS
eLon inh = E. coli protease La inhibition; purified E. coli Lon protease, fluorescence polarization; 360,000 tested, 0.42% active; inhibition, % at 7.94 µM; AID 602123; in the data active means inhibition above about 13%, passing the limit was not always enough
MCL1-BIM inh = inhibitors of human MCL1 binding to BIM-BH3 peptide | Q07820 | inhibition, % at 10.9 µM | GST-MCL1 / FITC-Bim-BH3 fluorescence polarization | 320,000 tested, 0.68% active;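 active means inhibition above the mean inhibition of all tested compounds plus 3 SD, set per campaign, cut at about 40% in these data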;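 further: higher means more loss of mP so more displacement of Bim peptide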
Target sequence (Q07820 whole entry, looked up): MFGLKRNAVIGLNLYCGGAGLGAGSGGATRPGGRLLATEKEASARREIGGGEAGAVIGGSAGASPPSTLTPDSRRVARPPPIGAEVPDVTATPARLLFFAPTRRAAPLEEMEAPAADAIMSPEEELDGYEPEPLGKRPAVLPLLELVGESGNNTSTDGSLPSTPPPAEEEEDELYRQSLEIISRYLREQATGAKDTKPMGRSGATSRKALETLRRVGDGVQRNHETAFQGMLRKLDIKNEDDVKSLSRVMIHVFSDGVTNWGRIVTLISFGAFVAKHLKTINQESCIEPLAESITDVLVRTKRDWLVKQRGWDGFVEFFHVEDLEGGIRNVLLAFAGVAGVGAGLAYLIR
MEX-5 binding = C. elegans MEX-5 TCR-2 RNA binding activity; Q9XUB2; 300,000 tested, 0.38% active; activity score (negative = inhibition of binding), % at 10 µM; AID 1832; MEX-5/FITC-TCR2 RNA binding, fluorescence polarization; stronger effect = lower value;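 active means inhibition past about -25% in most replicates, and total fluorescence under double the plate's negative control median, limit read from the data; inconclusive means replicates evenly split on the limit, or fluorescence at least double controls; inactive means too little inhibition in most replicates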
BCLXL inh = inhibitors of human Bcl-xL | Q07817 | GST-Bcl-xL / FITC-Bim BH3 peptide fluorescence polarization | inhibition, % at 10.9 µM | 320,000 tested, 0.7% active;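 active means inhibition above the mean of all tested compounds plus 3 SD, cutoff set per campaign, cut at about 30% in these data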;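 further: inhibitors lower millipolarization by displacing the labeled peptide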
GLD-1 RNA inh = GLD-1-TGE RNA interaction inhibition (C. elegans); purified GLD-1 + fluorescein TGE RNA, fluorescence polarization; inhibition, % at 5.96 µM; 320,000 tested, 0.44% active;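 active means percent inhibition above a per-plate cutoff, the plate mean of test compounds plus 3 SD, cut at about 30% in these data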
eLon confirm = confirmation of E. coli Lon protease inhibitors; shares compounds with eLon inh; purified E. coli Lon, fluorescence polarization; inhibition, % at 7.94 µM; 1,400 tested, 31% active; AID 602230; in the data active means inhibition above about 16%
Large screens that a line does not name were inactive (follow-up assays come after a bar, where shown).

COc1ccc(CN2C[C@@H](CO)O[C@@H](n3cnc4c(NCc5ccc(F)cc5)ncnc43)C2)cc1	none (no result: EBV gp42 inh, MCL1-BIM inh, MEX-5 binding, BCLXL inh, GLD-1 RNA inh)
O=C1N[C@@H](Cc2ccccc2)C(=O)N2[C@H]1C[C@]1([C@]34C[C@H]5C(=O)N[C@@H](Cc6ccccc6)C(=O)N5[C@H]3N(S(=O)(=O)c3ccccc3)c3ccccc34)c3ccccc3N(S(=O)(=O)c3ccccc3)[C@H]21	eLon inh 55 (no result: EBV gp42 inh) | eLon confirm inactive
COc1cccc(N=Nc2c(=O)[nH]n3c(=O)c4c([nH]c23)CCC4)c1	none
CC(=O)C1=C(c2ccccc2)NC(=S)NC1c1ccc(O)c(O)c1 (centres undefined)	none
CCN(C(=O)COC(=O)c1nccnc1N)c1cccc2ccccc12	none (no result: EBV gp42 inh, MCL1-BIM inh, MEX-5 binding, BCLXL inh)
COC(=O)Cn1c(O)c(N=NC(=O)CNC(=O)c2ccc3c(c2)OCCO3)c2ccccc21	eLon inh 21 (no result: EBV gp42 inh) | eLon confirm inactive
c1ccc(NC2=Nc3cccc4cccc2c34)cc1	none
C=C(C)c1cccc(C(C)(C)NC(=O)N2CCN(C(=O)OCC)CC2)c1	none (no result: EBV gp42 inh, MCL1-BIM inh, MEX-5 binding, BCLXL inh, GLD-1 RNA inh)
CC(=O)Nc1ccc(O)c(-c2nc3ccccc3s2)c1	none
CC(NS(=O)(=O)c1ccc(N)cc1)C1CC2CCC1C2 (centres undefined)	none (no result: EBV gp42 inh)
O=C(NCC(c1ccccc1Cl)N1CCCC1)c1ccc(N2CCCC2=O)cc1 (centres undefined)	none (no result: EBV gp42 inh, MCL1-BIM inh, MEX-5 binding, BCLXL inh, GLD-1 RNA inh)
CCC1COCCS(=O)(=O)N1Cc1cccc(Cl)c1 (centres undefined)	none (no result: EBV gp42 inh)
Cc1ccc(-c2nc3ncccc3o2)cc1NC(=O)c1cccnc1	eLon inh 31 | eLon confirm inactive
COc1cc(/C=C2\CCCc3c2nc2ccccc2c3C(=O)O)cc([N+](=O)[O-])c1O	none (no result: EBV gp42 inh)
Fc1ccc(Br)cc1C1C=C(c2ccc(Br)cc2)Nc2ncnn21 (centres undefined)	none
COc1ccccc1CNC(=O)COC(=O)Cn1cnc2c1c(=O)n(C)c(=O)n2C	eLon inh 72.2 (no result: EBV gp42 inh, MCL1-BIM inh, MEX-5 binding, BCLXL inh, GLD-1 RNA inh) | eLon confirm inactive
COc1ccc(N2CCN(C3CCCN(C(=O)CN4CCOC4=O)C3)CC2)cc1 (centres undefined)	none (no result: EBV gp42 inh)
Cc1ccc(NC(=O)COC(=O)CCc2c[nH]c(=O)[nH]2)cc1	eLon inh 31 | eLon confirm 52
C[C@H]1CN(CCc2ccccc2)C(=O)[C@@H]1CC(=O)Nc1ccc(Br)cc1	none (no result: EBV gp42 inh, MCL1-BIM inh, MEX-5 binding, BCLXL inh, GLD-1 RNA inh)
CC1CCCN(C(=O)CN(c2ccccc2)S(=O)(=O)c2ccc(F)cc2)C1 (centres undefined)	none (no result: EBV gp42 inh, MEX-5 binding)
CCCCn1c(N)c(N(CCOC)C(=O)c2ccc(-c3ccc(C(C)=O)cc3)o2)c(=O)[nH]c1=O	none (no result: EBV gp42 inh)
F[B-](F)(F)c1cc2cc(Br)ccc2s1	eLon inh 27 (no result: EBV gp42 inh, MCL1-BIM inh, MEX-5 binding, BCLXL inh, GLD-1 RNA inh) | eLon confirm 40
Cc1ccc(CNS(=O)(=O)c2ccc3c(c2)n(C)c(=O)c(=O)n3C)cc1	none
CCCCCCn1c(=O)[nH]c2nc3cc(N)c(C)cc3nc2c1=O	EBV gp42 inh 148.3, eLon inh 116.5 (no result: MCL1-BIM inh, MEX-5 binding, BCLXL inh, GLD-1 RNA inh) | eLon confirm 48.8
COCc1nnc(NC(C)=O)s1	none
O=C(CCCOC(=O)c1ccc(O)cc1O)c1ccc(Br)cc1	eLon inh 20 (no result: EBV gp42 inh, MCL1-BIM inh, MEX-5 binding, BCLXL inh, GLD-1 RNA inh) | eLon confirm inactive
CCCNC(=S)Nc1ccc2nc(-c3ccccn3)c(-c3ccccn3)nc2c1	eLon inh 18.8 | eLon confirm inactive
CN(CC(=O)Nc1sccc1C(N)=O)S(=O)(=O)c1ccc(Cl)cc1	none (no result: EBV gp42 inh, MCL1-BIM inh, MEX-5 binding, BCLXL inh)
O=C1CCC(C(=O)N2CCCC(C(=O)c3ccc4ccccc4c3)C2)=NN1 (centres undefined)	eLon inh 13.3 (no result: EBV gp42 inh) | eLon confirm inactive
O=C(CC12CC3CC(CC(Br)(C3)C1)C2)Nc1cccc(S(=O)(=O)NC2=NCCC2)c1	eLon inh 16 | eLon confirm inactive
CCC(C)c1ccc(NC(=O)COC(=O)CCNS(=O)(=O)c2cccs2)cc1 (centres undefined)	eLon inh 26 (no result: EBV gp42 inh, MCL1-BIM inh, MEX-5 binding, BCLXL inh) | eLon confirm 45
COc1cccc2c1C(=O)c1c(O)c3c(c(O)c1C2=O)CC(O)(C(=O)CO)CC3OC1CC(N(C)C)C(O)C(C)O1 (centres undefined)	eLon inh active (no result: EBV gp42 inh, MCL1-BIM inh, MEX-5 binding, BCLXL inh, GLD-1 RNA inh) | eLon confirm active
CC(=Nc1ccccc1)c1sc2ccccc2c1O	none
C=CCn1c(=NC(=O)C2COc3ccccc3O2)sc2cc(S(N)(=O)=O)ccc21 (centres undefined)	eLon inh 23.2 | eLon confirm inactive
O=C(O)Cc1c[nH]c2ccccc12	none (no result: EBV gp42 inh)
O=C(CSc1nc2ccccc2s1)NC1CCCC1	eLon inh 22.8 | eLon confirm inactive
Cc1cc(CN(C)C(=O)c2cc(COc3ccc(F)cc3Cl)on2)n[nH]1	eLon inh 32 | eLon confirm inactive
Cc1ccc(CN2CCNC(=O)C2CC(=O)N(C)CCc2ccccc2)cc1 (centres undefined)	eLon inh 23 | eLon confirm inactive
CC(C)(C)c1ccccc1NC(=O)NC1CCN(Cc2c(F)cccc2Cl)CC1	none
O=C(CCCn1c(=O)c2sccc2n(Cc2cc(=O)n3ccccc3n2)c1=O)NCc1ccco1	eLon inh 15.4 | eLon confirm inactive
CC(NC(=O)c1ccc2c(c1)OCO2)C(c1cccs1)N1CCN(c2ccccc2)CC1 (centres undefined)	none (no result: MEX-5 binding)
CCC(=O)NC(c1cccs1)c1ccc2cccnc2c1O (centres undefined)	eLon inh 21 | eLon confirm inactive
Cc1cc(Cl)ccc1OC(C)C(=O)NN=C1CCCCCC1 (centres undefined)	eLon inh 21 (no result: EBV gp42 inh) | eLon confirm inactive
O=C(CSCc1nc2c(nnn2Cc2ccc(F)cc2)c(=O)[nH]1)Nc1cccc(C(F)(F)F)c1	eLon inh 16 (no result: MEX-5 binding) | eLon confirm inactive
Cc1cc2cc(CNC(=O)Nc3ccc(Cl)c(Cl)c3)ccc2n1C	eLon inh 22.6 | eLon confirm inactive
O=C(CSc1ccccn1)N1CCNC1=O	none (no result: EBV gp42 inh, MCL1-BIM inh, MEX-5 binding, BCLXL inh)
Cc1ccc(N(CC(O)CN2CCOCC2)S(=O)(=O)c2ccc([N+](=O)[O-])cc2)cc1 (centres undefined)	eLon inh 16.7 (no result: EBV gp42 inh) | eLon confirm inactive
O=C1c2sccc2-c2cccc3cccc1c23	eLon inh 54.1 (no result: EBV gp42 inh, MCL1-BIM inh, MEX-5 binding, BCLXL inh, GLD-1 RNA inh) | eLon confirm 29.8
O=C1CCNc2ccc(-c3ccccc3)cc21	EBV gp42 inh active, eLon inh 73, MEX-5 binding -67 | eLon confirm active
CCOc1ccc(-c2c[n+](=O)c3c(n2[O-])CCCC3)c(OCC)c1	eLon inh 68.1 | eLon confirm inactive
COc1ccc(C2CCCCCN2C(=O)C2CCN(S(=O)(=O)c3cccc(C(C)=O)c3)CC2)cc1 (centres undefined)	none (no result: EBV gp42 inh, MCL1-BIM inh, MEX-5 binding, BCLXL inh, GLD-1 RNA inh)
Cc1ccc(N=Cc2sc(O)c3ccccc23)cc1	none
